From PubChem
ClpP mod: qHTS Assay for Activators of ClpP | Potency, µM (doses to about 57.5 µM), for inactives: at the highest dose activity change, negative = active | AID 651965, 2013 | hit rate 1.9% among 340,000 | purified B. subtilis ClpP, FRET peptide cleavage, 20 min; active means well fitted falling curve with a large enough effect; inconclusive means small, poorly fitted or top-dose-only effect; inactive means no such curve, though single readings can be large or run the other way; further: potency means the concentration at half of the fitted maximal effect; the source files actives as falling curves though it sought activators and does not explain the sign; nearly all actives have a fitted effect of over 65% in size
Target sequence (P80244 whole entry, looked up): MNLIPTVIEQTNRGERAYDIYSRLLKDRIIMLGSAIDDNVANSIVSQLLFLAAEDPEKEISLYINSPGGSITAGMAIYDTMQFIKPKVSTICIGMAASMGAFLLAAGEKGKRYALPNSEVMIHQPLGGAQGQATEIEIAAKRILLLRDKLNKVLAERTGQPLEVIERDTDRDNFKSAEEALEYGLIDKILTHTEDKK
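ClpP 10 microg/mL final, pH 8 Tris/KCl buffer with BSA, glycerol, Tween-20; compound pinned in; FRET-FV substrate; RT 20 min; Ex320/Em430; ΔFRET vs ADEP 5.8 microM, DMSO, no enzyme.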
IL1B secr inh: qHTS for Inhibitors of Inflammasome Signaling: IL-1-beta AlphaLISA Primary Screen. activity change, % at 57.5 µM. hit rate 4.7% among 360,000. AID 743279, 2014. THP-1 LPS/ATP IL-1B secretion, AlphaLISA, 16 h; stronger effect = lower value; in the data active means activity change below about -50%; inconclusive means mostly about -30% to -49%; further: on the % scale 0 is the no-effect control and ±100 the full control effect
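Secreted IL-1B measured by AlphaLISA bead assay after 16 h compound exposure of THP-1 cells; compounds (final up to 57.5 uM) added 1 h before LPS (250 ng/mL) and ATP (1.25 mM) stimulation; lower signal means less secretion.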
DRD3 antagonist: qHTS of D3 Dopamine Receptor Antagonist: qHTS; max response, negative = inhibition, %; hit rate 2.5% among 360,000; D3R cells, DiscoveRx beta-arrestin luminescence, antagonist mode; stronger effect = lower value; D(3) dopamine receptor (Homo sapiens), P35462; in the data active means max response below about -50%; inconclusive means no clear call, values can overlap the other calls; further: on the % scale 0 is the no-effect control and ±100 the full control effect
Target sequence (P35462 whole entry, looked up): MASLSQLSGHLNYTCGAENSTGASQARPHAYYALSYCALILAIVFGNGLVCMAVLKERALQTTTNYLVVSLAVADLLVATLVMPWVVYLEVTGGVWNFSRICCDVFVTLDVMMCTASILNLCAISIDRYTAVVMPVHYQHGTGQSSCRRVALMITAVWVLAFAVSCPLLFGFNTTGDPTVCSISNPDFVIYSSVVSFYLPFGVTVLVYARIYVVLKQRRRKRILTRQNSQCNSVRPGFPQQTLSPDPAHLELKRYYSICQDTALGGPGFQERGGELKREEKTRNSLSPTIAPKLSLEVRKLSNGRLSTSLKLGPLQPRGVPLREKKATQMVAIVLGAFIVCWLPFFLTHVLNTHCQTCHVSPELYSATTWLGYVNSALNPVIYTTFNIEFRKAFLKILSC
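Cells plated overnight at 1500 cells/well, then exposed to library compounds with dopamine controls for 90 minutes at 37 degrees C. DiscoveRx reagent added for 30–60 minutes at room temperature; luminescence read, quantitative HTS format.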
DRD3 agonist: qHTS of D3 Dopamine Receptor Agonist: qHTS; AID 652048, 2013; max activation, %; D3R DiscoveRx beta-arrestin cells, luminescence, 90 min; hit rate 0.58% among 410,000; in the data active means max activation above about 30%; further: 0% is about no effect
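Cells at 1500/well, incubated overnight, then treated with pinned compounds (dopamine as control) for 90 min at 37 degrees C. DiscoveRx reagent added for 30 - 60 minutes at room temperature; luminescence read.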
TDP1 cell CPT: qHTS for Inhibitors of human tyrosyl-DNA phosphodiesterase 1 (TDP1): qHTS in cells in presence of CPT; AID 686979, 2013; chicken DT40 Tdp1-/-;hTDP1 cells + 20 nM CPT, ATP luminescence, 48 h; Potency, µM (doses to about 46.2 µM), without a hit: at the top dose activity change, negative = growth inhibition, most hits filed as inhibitors; hit rate 12% among 420,000; further: potency means the concentration at half of the fitted maximal effect; on the % scale 0 is the no-effect control and ±100 the full control effect; nearly all actives have a fitted effect of over 55% in size
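Chicken DT40 Tdp1-/- cells stably complemented with human TDP1 were seeded at 400 cells/well in medium containing 20 nM camptothecin, exposed to pin-transferred compounds, and grown at 37 °C for at least 48 hr. Viability was read as ATP luminescence.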
DT40 TDP1 no CPT: qHTS for Inhibitors of human tyrosyl-DNA phosphodiesterase 1 (TDP1): qHTS in cells in absence of CPT; AID 686978, 2013; DT40 Tdp1-/- hTDP1 cells, no CPT, ATP luminescence, 48 h; hit rate 15% among 420,000; Potency, µM (series often up to 46.2 µM), inactives show at the highest dose activity change, negative = growth inhibition, hits mostly inhibitors; further: potency means the concentration at half of the fitted maximal effect; on the % scale 0 is the no-effect control and ±100 the full control effect; nearly all actives have a fitted effect of over 55% in size
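Readout: luminescence from CellTiter-Glo after 30 min in the dark at RT. Cells: DT40 Tdp1-/- with stable hTDP1, 400/well. Exposure: compounds alone, ≥48 hr, 37 °C.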
* marks the source's active call; other numbers are inactive results; ? = inconclusive; / = not tested or not shown. Only some compounds are listed: those with a hit (about 21% of all), similar ones and a draw of the others. Unless noted, the call rests on the fitted dose curve; in most records, active means well fitted inhibition curve with a large enough effect; inconclusive means small, poorly fitted or top-dose-only effect; inactive means flat fitted curve, though single readings scatter.

SMILES	ClpP mod	IL1B secr inh	DRD3 antagonist	DRD3 agonist	TDP1 cell CPT	DT40 TDP1 no CPT
Cc1nn(C)c(C)c1NC(=O)c1ccccc1NC(=O)Nc1ccccc1	0%	44	23	2	10%	0%
Cc1ccc(Cl)cc1N1CCN(C(=O)c2ccc(CN3CCOCC3)cc2)CC1	-1%	?	-21	-6	?	?
COc1ccc(-c2n[nH]c3c2C(c2ccc(O)cc2)N(c2ccc(Br)cc2)C3=O)cc1 (stereo unspecified)	0%	/	/	-6	18µM*	?
O=C1CCN(Cc2ccccc2)CCN1[C@H](CSc1ccccc1)Cc1ccccc1	-4%	-23	-14	-12	23µM*	20µM*
C=CCn1c(-c2cccc(Cl)c2)n[nH]c1=S	-15%	21	-57*	5	6%	-18%
Cc1csc(SCC(=O)Nc2nc(-c3ccccc3)cs2)n1	-3%	-10	?	-8	?	?
O=C(CCC(=O)OCCOc1ccccc1)OCCOc1ccccc1	-1%	0	-11	-6	-32%	-7%
CCCOC(=O)/C(=C\C=C\c1ccco1)NC(=O)c1ccccc1	/	-15	4	-3	13µM*	21µM*
N#Cc1c(-c2ccccc2)nc(-c2cccnc2)[nH]c1=O	?	2	-11	1	7%	10%
COc1ccc(CCNC(=O)c2cc(=O)[nH]c3ccc(S(=O)(=O)N4CCCCC4)cc23)cc1OC	-3%	/	/	-3	2%	-17%
COc1ccc(N=C2NC(=O)/C(=C\C=C\c3ccco3)S2)cc1	/	-63*	-22	-4	?	?
CC(C)c1ccccc1NC(=O)COC(=O)c1c2c(nc3ccccc13)CCN(Cc1ccccc1)C2	-15%	-17	18	1	?	10µM*
O=c1c2cnn(-c3ccccc3)c2nc(-c2cccs2)n1-c1ccc(Cl)cc1	-12%	26	?	-10	0.46µM*	0.58µM*
CCOC(=O)c1c(C)[nH]c2cc(Br)c(O)cc12	-2%	-9	10	2	?	-9%
Cc1ccc(C)c(NC(=O)NCc2ccc3c(c2)CCN3C(=O)c2ccccc2)c1	1%	/	/	-22	21µM*	?
O=C(c1ccc2nc3ccc(Cl)cc3c(=O)n2c1)N1CCOCC1	16µM*	13	6	10	-22%	?
CCOC(=O)c1c(NC(=O)CC2SC(N)=NC2=O)sc(C)c1C (stereo unspecified)	-7%	-7	4	-12	23µM*	-40%
Cc1ccnc(NCc2ccc(Cl)cc2)c1	/	-58*	-4	-5	?	?
COc1ccc(-c2cc(=O)n(-c3ccc([N+](=O)[O-])cc3)[nH]2)cc1	28µM*	3	-16	2	?	16µM*
COc1cccc(C2C=C(c3ccc(OC)cc3OC)Nc3nnnn32)c1 (stereo unspecified)	-3%	-5	24	4	?	16µM*
COC(=O)c1cc(C(=O)NNC(=O)c2ccc3c(c2)OCO3)cc([N+](=O)[O-])c1	-3%	-16	-24	-6	-9%	1%
CCOc1ccc(-c2[nH]ncc2-c2ccc(Cl)cc2)c(O)c1	-23%	-8	-15	-2	16µM*	?
Brc1cccc(-c2nc3c4ccccc4ccn3c2Cc2ccccc2)c1	-21%	7	0	-10	21µM*	?
COc1ccccc1CNC(=O)Cn1c(=O)oc2cc(S(=O)(=O)NCc3ccccc3)ccc21	-4%	/	/	-2	10µM*	18µM*
OCC[n+]1ccc(/C=C/c2c[nH]c3ccccc23)cc1	1%	26	11	2	6.5µM*	5.8µM*
SMILES	ClpP mod	IL1B secr inh	DRD3 antagonist	DRD3 agonist	TDP1 cell CPT	DT40 TDP1 no CPT
Cn1c(=O)c2c(-c3ccccc3)n3c(c2n(C)c1=O)C(c1ccc([N+](=O)[O-])cc1)Nc1ccccc1-3 (stereo unspecified)	-6%	/	/	-11	16µM*	15µM*
CCN(CC)CCNC(=O)CCc1nnc2ccc(N3CCC(C)CC3)nn12	0%	-4	8	-5	2%	4%
CCN(CC)C(=O)c1ccc(/C=C/c2c[nH]c3ccccc23)[n+](C)c1	-22%	5	-1	-2	-25%	?
O=C(COC(=O)c1cccnc1Cl)NCCC1=CCCCC1	16µM*	8	-14	-17	5%	9%
O=C(CCNS(=O)(=O)c1ccc(Br)cc1)NCc1ccc(Cl)cc1	-2%	-20	5	0	?	0%
COc1ccc(C(=O)n2c(N)nc3ccccc32)cc1OC	-13%	0	8	-2	?	?
Nc1ncnc(Nc2ccccn2)c1[N+](=O)[O-]	/	7	-13	0	-24%	23µM*
CCOC(=O)c1nc(Nc2ccc(C(C)=O)cc2)c2ccccc2n1	?	-11	4	-2	16µM*	15µM*
CC(=O)OC(C)(C)/C=C/C(=O)[C@](C)(O)C1[C@H](O)C[C@@]2(C)C3CC=C4C(C=C(O[C@@H]5O[C@H](CO)[C@@H](O)[C@H](O)[C@H]5O)C(=O)C4(C)C)[C@]3(C)C(=O)C[C@]12C (stereo partly specified)	0%	-16	15	-20	1.6µM*	1.8µM*
